Experimental findings from PubChem BioAssay (Tox21) are described below.

Inconclusive results are not listed. A call without a number means that no potency is given here. The source made the active and inactive calls. Calls follow the shape of the dose curve; as a rule, active = well fitted cell-killing curve with a large enough effect in the repeat runs; inconclusive = weak or mixed curves, or effect the other way; inactive = flat fitted curve, though single readings scatter.

The nature of this assay: cAMP Responsive Elements (CRE) small molecule agonists, cell-based qHTS assay: qHTS cell viability counter screen (AID 2060914). Also: nearly all actives have a fitted effect of over 50% in size. To be noted: CRE-bla HEK293T viability, CellTiter-Glo luminescence, 5 h; series mostly up to 92.4 µM. In short, it runs like this:
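CRE-bla HEK293T cells in 10% dialyzed FBS medium were exposed to compounds for 3 h at 37C after 18 h plating. CellTiter-Glo was then added in the same wells, and luminescence was read after 30 min at room temperature.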
(In qHTS, concentration-response curves come from the screen itself.)
On to `O=C(O)CC(Cl)C(=O)O` (configuration not stated), for which the Potency entry is “inactive”.

On to `COP(=O)(OC)O/C(C)=C/C(=O)N(C)C`, for which the Potency result is “inactive”.

For the molecule `COc1ccc(C=O)cc1OC`, the Potency result was “inactive”.

As to `CCCCc1c(C)nc(NCC)nc1OS(=O)(=O)N(C)C`, the Potency entry is “inactive”.

As to `CC(C)c1ccc(OP(=O)(Oc2ccc(C(C)C)cc2)Oc2ccc(C(C)C)cc2)cc1`, the Potency result was “inactive”.

Regarding `C1CCC(C2CCCCC2)CC1`, the Potency result was “inactive”.

`CCCC(Cn1cncn1)c1ccc(Cl)cc1Cl` (configuration not stated): the Potency result was “inactive”.

Take `CCCCOC(=O)c1ccccc1C(=O)OCCCC`: the Potency result is “inactive”.

On to `COS(=O)(=O)OC`, for which the Potency entry was “inactive”.

`CN(C)P(=O)(N(C)C)N(C)C`: the Potency entry was “inactive”.

Take `c1ccc(N=NNc2ccccc2)cc1`: the Potency entry was “inactive”.

Take `COP(=S)(OC)Oc1cc(Cl)c(Br)cc1Cl`: the Potency result is “inactive”.

On to `O=Cc1ccco1`, for which the Potency entry is “inactive”.

As to `COCC(C)N(C(=O)CCl)c1c(C)csc1C` (configuration not stated), the Potency result was “inactive”.

As to `CCOP(=S)(OCC)Oc1cc(Cl)c(Br)cc1Cl`, the Potency entry is “inactive”.

As for `C=CC(=O)N(C)C`, the Potency result is “inactive”.

Take `N#Cc1cc(Br)c(O)c(Br)c1`: the Potency result is “inactive”.
